# Bioassay records deposited in PubChem BioAssay by several laboratories.
# Rows were chosen to be rich in hits. Some 1.4% of all compounds tested hit in one or more screens of this group.
# PrP UTR inh – inhibition of PrP 5' UTR reporter expression | cell-based PrP 5' UTR mRNA reporter, plate reader | 340,000 tested, 0.35% active | inhibition, % (no concentration beside the values); in the data active = inhibition above about 52%; also: 0 = median of the neutral control wells
# ugtP null kill – growth inhibition of S. aureus ugtP deletion strain; S. aureus RN4220 ugtP deletion, OD600 growth, 16 h; growth inhibition, % (no concentration beside the values); 330,000 tested, 0.54% active; in the data active = growth inhibition above about 68%;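 also: plate controls were untreated wells for no effect and antibiotic for full effect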
# BJeLR lethal – BJeLR cell viability loss. 300,000 tested, 0.17% active. inhibition, % (concentration not given with the values). BJeLR (HRASV12) viability, CellTiter-Glo ATP luminescence, 48 h; in the data active = inhibition above about 50%; inconclusive = no clear call, values can overlap the other calls
# RN4220 kill – kills Staphylococcus aureus RN4220; inhibition, % (concentration not given with the values); 330,000 tested, 0.33% active; AID 1259311; S. aureus RN4220 growth, OD600, 16 h; in the data active = inhibition above about 85%;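 also: plate controls were untreated cells for no effect and reference antibiotic for full effect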
# Y pestis TopoI – blocks Yersinia pestis topoisomerase I activity. 360,000 tested, 0.064% active. Y. pestis Topo-I cleavage product accumulation, plate reader. activity, % at 10 µM; in the data active = activity above about 50%, passing the limit was not always enough; inconclusive = no clear call, values can overlap the other calls
# PfHsp40 yeast – restores yeast growth despite PfHsp40 toxicity | S. cerevisiae expressing PfHsp40, growth rescue, ATP luminescence | growth rescue, % at 12.5 µM | 340,000 tested, 0.68% active | AID 504582; in the data active = growth rescue above about 28%, passing the limit was not always enough; inconclusive = no clear call, values can overlap the other calls;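 also: yeast W303a lacking pdr1 and pdr3 grown in galactose medium; growth measured after three days at 30 °C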
# Numbers without * were called inactive; ? = inconclusive; · = no result shown.
SMILES,PrP UTR inh,ugtP null kill,BJeLR lethal,RN4220 kill,Y pestis TopoI,PfHsp40 yeast
CC1CC[C@]2(C(=O)O)CC[C@]3(C)C(=CCC4[C@@]5(C)CCC(O)C(C)(C)C5CC[C@]43C)C2C1C (stereo partly drawn),·,100*,·,100*,·,·
CC(=O)C(Cl)C(=O)Nc1ccccc1 (stereo not drawn),-25,2,·,6,3,0
CC1=C(C(=O)O)N2C(=O)C(NC(=O)c3ccn(C)n3)C2SC1 (stereo not drawn),-9,3,4,4,-3,0
FC(F)(F)c1ccc(CN2CC3C(c4ccccc4)C4(c5ccccc5)CC3(C4)C2c2ccccc2)cc1 (stereo not drawn),·,-2,·,-1,·,·
CN=CC1=C(O)C(C(=O)OC)C(C)(C)CC1=O (stereo not drawn),-34,5,2,5,-8,-1
Cc1ccc2c(c1)COc1c3ccc(C(=O)NC(CO)C(C)C)cc3nn1-2 (stereo not drawn),·,16,·,10,·,·
CCOc1ccc(CCNC(=O)c2cc(C)on2)cc1OCC,-10,-5,6,4,-1,1
Cc1ccc(C(=O)NN=Cc2ccc([N+](=O)[O-])s2)cc1,·,33,·,2,·,·
COc1ccc(C2=NN(c3ccc(C(=O)O)cc3)C(c3ccc(OC)c(OC)c3)C2)cc1 (stereo not drawn),3,-5,4,13,4,112*
COc1ccccc1-c1sc2cc3c(cc2c1C#Cc1cncn1C)OCO3,-21,90*,·,50,35,246*
COc1cc(NC(=O)c2cc(-c3ccc4c(c3)OCO4)on2)cc(OC)c1OC,-16,-12,5,6,11,0
CCOC(=O)C1C2COc3ccc(OC)cc3C2N2C(=O)CN(Cc3ccc(C)cc3)C(=O)[C@@]12C (stereo partly drawn),·,2,·,-2,·,·
COc1ccc(-c2nnc(SCc3cc(C)cc(C)c3)o2)cc1,-15,94*,0,11,2,1
CC(C(=O)NCCc1c[nH]c2ccccc12)C1C[C@@]1(C)C(NC(=O)OCc1ccccc1)c1ccccc1 (stereo partly drawn),·,-13,·,-8,·,·
COc1ccc(-c2noc(-c3ccccc3-c3ccccc3)n2)cc1,-13,88*,10,-3,0,1
O=C(CC1CC=CCC(Cc2ccc(F)cc2)C(=O)OC(c2ccccc2)CNC1=O)NCCO (stereo not drawn),·,2,·,5,·,·
O=C(NCCC(=O)N1CCN(c2ccccc2O)CC1)c1ccc(Br)cc1,6,7,2,5,20,301*
CCCn1nc([N+](=O)[O-])c(C(C#N)c2nc3ccccc3o2)c(Cl)c1=O (stereo not drawn),-9,6,-1,5,-11,0
C/C=C/c1ccc(OCCOc2cc(C=O)ccc2OC)c(OC)c1,-45,38,-1,2,44,39*
CC(C)C1S/C(=N/N=C/c2ccco2)NC1=O (stereo not drawn),-27,·,-4,·,4,58*
Oc1ccc(Cl)cc1Cc1ccccc1,6,-7,·,-6,2,7
COc1ccc(N=Nc2ccc(O)c3ncccc23)cc1,13,24,26,19,0,2
Oc1[nH]c(N=C2N=c3ccccc3=N2)c2ccccc12,-71,20,54*,5,-10,-3
Cc1ccc(C#CC[N+]2(CC#Cc3ccc(C)cc3)CCCCC2)cc1,-8,96*,23,4,17,0
CCc1ccc(OCC(=O)NNC(=S)NC(=O)C2CC2)c(Br)c1,-22,37,·,69,7,48*
SMILES,PrP UTR inh,ugtP null kill,BJeLR lethal,RN4220 kill,Y pestis TopoI,PfHsp40 yeast
Cc1nnc(SCSc2nnc(C)s2)s1,-23,-4,1,-7,-2,-1
Cc1ccc(C(=O)CSc2nnc(-c3ccc4[nH]c(C)c(C)c4c3)o2)cc1C,-35,98*,-6,18,-4,0
CCCCCCCCCCn1c2c(c(=N)c3c1CCC3)CCC2,5,100*,56*,100*,21,291*
O=C(COc1ccc(F)cc1)Nc1nc(-c2ccccn2)cs1,-16,-5,-10,6,-2,1
O=C(N/N=C/c1ccc([N+](=O)[O-])o1)c1cc2ccccc2o1,2,·,68*,·,-2,0
C=CCC(CC(=O)NCCO)C(=O)NC(COC(=O)C(CC=C)Cc1ccc(F)cc1)c1ccccc1 (stereo not drawn),·,17,·,10,·,·
C#CCOCCOCCOCCNc1nc(N2CCN(C(=O)C(CCC(=O)O)n3cc(C(N)Cc4ccc(O)cc4)nn3)CC2)nc(N2CCN(C(=O)C(CCC(=O)O)n3cc(C(N)Cc4ccc(O)cc4)nn3)CC2)n1 (stereo not drawn),·,3,·,5,·,·
COc1ccc(/C=N/Nc2nc3ccccc3[nH]2)cc1OC,-25,·,-10,·,-20,75*
NC(=O)C1CC2(CC(c3cccc(NC(=O)C4CCC(=O)N4)c3)=NO2)CN1C(=O)c1ccccc1C(=O)c1ccccc1 (stereo not drawn),·,-2,·,5,·,·
Cc1nn(C(C)C(=O)NC2C(=O)N3C(C(=O)O)=C(CSc4nnnn4C)CSC23)cc1Cl (stereo not drawn),-9,99*,8,100*,3,0
CCC(C)C(C(=O)NCCCCCCCCCCC(=O)N1CCNCC1)n1cc(CCCCN=C(N)N)nn1 (stereo not drawn),·,4,·,2,·,·
COc1ccc(-c2nn(-c3ccccc3)cc2/C=N/NC(=O)c2ccc(Br)o2)cc1,-31,·,-13,·,11,2
Cc1noc(C)c1NC(=O)Nc1cccc2c1OC(CN(C)C(=O)NC(C)C)C(C)CN(C(C)CO)C2=O (stereo not drawn),·,-8,·,3,·,·
CC=CC=CC(=O)N1CC2(CC(c3cccc(NC(=O)CCCCC)c3)=NO2)CC1C(N)=O (stereo not drawn),·,-2,·,3,·,·
CCOC(=O)/C(=N\Nc1ccccc1)N1CC1,-38,·,13,·,5,-1
CCSc1nnc(NC(=O)c2cccc(S(=O)(=O)N(C)c3ccccc3)c2)s1,-16,1,3,24,-4,30*
CC(=O)n1cc(N(C(=O)CCl)c2ccc(Cl)cc2)c2ccccc21,·,95*,108*,58,22,·
Cc1ccc(N(C(=O)c2ccccc2Cl)C2=NC(C)CS2)c(C)c1 (stereo not drawn),-49,88*,-1,2,33,0
Cc1ccc(CN2CC(C(=O)N(Cc3nnc(-c4ccccc4Cl)o3)C3CC3)CC2=O)cc1 (stereo not drawn),-30,4,-2,5,30,561*
CCN1C(=NCCCOC(C)C)NC(c2ccccc2)C(C(=O)OC)C1C (stereo not drawn),·,-6,·,4,·,·
O=C(O)/C(=C\c1ccc2ccccc2c1)c1cccc2ccccc12,4,-26,0,14,2,117*
O=C(NC1CC1)C1=CC(c2ccccc2)CC(OCCCCO)O1 (stereo not drawn),·,-1,·,3,·,·
CC(C=NNC(=O)c1ccncc1)=Cc1ccc(C(C)C)cc1,·,10,·,1,·,·
Cc1cccc(NC(=O)NC(C)C(=O)O)c1 (stereo not drawn),·,-8,·,-4,·,·
COc1cccc(-c2noc(Cn3nc(C(=O)O)c4ccccc4c3=O)n2)c1,-18,15,3,2,54*,0
CC(=O)OC1CC[C@@]2(C)C(=CCC3C2CC[C@]2(C)C(=O)CCC32)C1 (stereo partly drawn),·,87*,·,-5,·,·
Cc1cc(O)c2c(c1)C(=O)C13C(=C2O)C(=O)[C@H]2[C@@H](O)[C@@H]1[C@H]1[C@H](O)[C@@H]3C(=O)C3=C(O)c4c(O)cc(C)cc4C(=O)C312 (stereo partly drawn),-23,97*,·,98*,403*,282*
